{"source": "PubChem BioAssay (Tox21)", "note": "Records with an inconclusive call do not appear. Entries that show only a call come without a potency. Values without a mark were called inactive. The source made the active and inactive calls. The call rests on the fitted dose curve; in most records, active means well fitted inhibition curve with a large enough effect in the signal ratio in the repeat runs (not every such curve was filed as active); inconclusive means weak or mixed curves, or effect the other way; inactive means flat fitted curve, though single readings scatter; the % refers to the signal ratio."}
{"experiment": "cAMP Responsive Elements (CRE) small molecule antagonists, cell-based qHTS assay (AID 1963591)", "settings": "CRE-bla HEK293T, beta-lactamase FRET ratio; series mostly up to 92.4 µM", "text": "U.S. Tox21 Program National Center for Advancing Translational Sciences [NCATS] Division of Preclinical Innovation [DPI] U.S. Environmental Protection Agency [EPA] National Institutes of Environmental Health Sciences [NIEHS] National Toxicology Program [NTP] U.S. Food and Drug Administration [FDA] Tox21 Assay Overview: CREB (cyclic-AMP Responsive Element Binding Protein) is a cellular transcription factor. It binds to certain DNA sequences called cAMP Responsive Elements (CRE) and regulates the transcription of the genes. […] This cell line can be used to find agonists/antagonists of the cyclic AMP signaling pathway. The activation of the report gene under culture conditions can be detected by fluorescence intensity. This cell line has been used to screen the Tox21 10K compound library to […].\nTox21 Assay Protocol Summary: CRE-bla Hek 293T cells were suspended in assay medium (DMEM containing 10% dialyzed FBS, 0.1 mM NEAA, 1 mM sodium pyruvate and 25 mM HEPES) and dispensed at 2,000 cells/4 uL /well into 1536-well black wall/clear bottom plates using a Multidrop Combi (ThermoFisher Scientific, Waltham, MA) dispenser. After the assay plates were incubated at 37 C/5% CO2 for 18 hrs, 23 nL of compounds dissolved in DMSO, positive controls or DMSO only was transferred to the assay plate by a pintool workstation (Kalypsys, San Diego, CA), followed by addition of 1 […] uL of 1.25uM NKH477 (0.25 uM as final concentration) in assay medium using a Flying Reagent Dispenser (Aurora Discovery, San Diego, CA). The plates were incubated at 37 C and 5% CO2 for 3 hrs. Then 1 uL of LiveBLAzer B/G FRET substrate (Invitrogen, Carlsbad, CA) was added to each well using Bioraptr Flying Reagent Dispenser (FRD, Aurora Discovery, San Diego, CA). The plates were incubated at room temperature for 2 h."}
{"smiles": "CCCCCCCCCOC(C)=O", "Potency": "inactive"}
{"smiles": "COc1cccc(O)c1", "Potency": "inactive"}
{"smiles": "COC(C)(C)CCCC(C)CC=O", "note": "(stereo not given)", "Potency": "inactive"}
{"smiles": "Cc1scc2c1N(C(=O)CN1CCN(C)CC1)c1ccccc1NC2=O", "Potency": "inactive"}
{"smiles": "CCCCN(CCCC)C(C(N)=O)c1ccc(OC)cc1", "note": "(stereo not given)", "Potency": "inactive"}
{"smiles": "C=CC(=O)OCC(Br)CBr", "note": "(stereo not given)", "Potency": "inactive"}
{"smiles": "CC(=O)Nc1cc(S(=O)(=O)O)cc2cc(S(=O)(=O)O)c(N=Nc3ccccc3)c(O)c12", "Potency": "inactive"}
{"smiles": "CCOC(=O)CC1(C)OCC(C)O1", "note": "(stereo not given)", "Potency": "inactive"}
{"smiles": "CCCCCCCCC(C)=O", "Potency": "inactive"}
{"smiles": "CCC1NC(=O)c2cc(S(N)(=O)=O)c(Cl)cc2N1", "note": "(stereo not given)", "Potency": "inactive"}
{"smiles": "CCCCc1ccc(N)cc1", "Potency": "inactive"}
{"smiles": "NS(=O)(=O)c1cc(C2(O)NC(=O)c3ccccc32)ccc1Cl", "note": "(stereo not given)", "Potency": "inactive"}
{"smiles": "Nc1cccc(S(=O)(=O)O)c1", "Potency": "inactive"}
{"smiles": "C=CC/C=C/C/C=C/C/C=C/C", "Potency": "inactive"}
{"smiles": "NCC[C@H](O)C(=O)N[C@@H]1C[C@H](N)[C@@H](O[C@H]2O[C@H](CN)[C@@H](O)[C@H](O)[C@H]2O)[C@H](O)[C@H]1O[C@H]1O[C@H](CO)[C@@H](O)[C@H](N)[C@H]1O", "activity change, negative = inhibition": "-1.04% [at 0.349 µM]"}
{"smiles": "Cc1cc(S(=O)(=O)O)ccc1N=Nc1c(O)ccc2ccccc12", "Potency": "inactive"}
{"smiles": "CCC(CO)(CO)[N+](=O)[O-]", "Potency": "inactive"}
{"smiles": "CCCCOC(=O)C(C)CC", "note": "(stereo not given)", "Potency": "inactive"}
{"smiles": "CCn1cc(C(=O)O)c(=O)c2cnc(N3CCCC3)nc21", "activity change, negative = inhibition": "-10.5% [at 8.39 µM]"}
{"smiles": "CCCCCc1ccc(Cl)cc1", "Potency": "inactive"}
{"smiles": "CC(C)=CCC1=C(O)c2ccccc2C(=O)C1=O", "Potency": "inactive"}
{"smiles": "CCC(CC)C(=O)O", "Potency": "inactive"}
{"smiles": "Cc1ccc2c(c1[N+](=O)[O-])C(=O)c1ccccc1C2=O", "Potency": "inactive"}
{"smiles": "CCN1CCCC1CN", "note": "(stereo not given)", "Potency": "inactive"}
{"smiles": "Cc1cc(N)c2cc(NC(=O)Nc3ccc4nc(C)cc(N)c4c3)ccc2n1", "Potency": "inactive"}
{"smiles": "C[C@H](N)[C@H](O)c1cccc(O)c1", "Potency": "inactive"}
{"smiles": "Nc1ccc2cc(S(=O)(=O)O)cc(O)c2c1", "Potency": "inactive"}
{"smiles": "CO[Si](CCCS)(OC)OC", "Potency": "inactive"}
{"smiles": "CCOC(=O)/C=C/C(=O)O", "Potency": "inactive"}
{"smiles": "CCCCCN(CCCCC)C(=O)C(CCC(=O)O)NC(=O)c1ccc(Cl)c(Cl)c1", "note": "(stereo not given)", "Potency": "inactive"}
{"smiles": "CC(=O)Nc1ccc(S(=O)(=O)Nc2cc(C)on2)cc1", "Potency": "inactive"}
{"smiles": "O=C1c2ccccc2C(=O)N1CO", "Potency": "inactive"}
{"smiles": "OC1CCC(C2CCCCC2)CC1", "note": "(stereo not given)", "Potency": "inactive"}
{"smiles": "OCCN(CCO)c1ccccc1", "Potency": "inactive"}
{"smiles": "N#Cc1ccc(CC(=O)c2cccc(C(F)(F)F)c2)cc1", "Potency": "inactive"}
{"smiles": "CC(C)(O)CCc1ccccc1", "Potency": "inactive"}
{"smiles": "CC(=O)Nc1ccc(N)cc1", "Potency": "inactive"}
{"smiles": "Cc1c(C2(c3cc(Br)c(O)c(Br)c3C)OS(=O)(=O)c3ccccc32)cc(Br)c(O)c1Br", "Potency": "inactive"}
{"smiles": "CC1=CC[C@H](C(C)C)C=C1", "Potency": "inactive"}
{"smiles": "Nc1ccc(C(=O)Oc2ccccc2)c(O)c1", "Potency": "inactive"}
